Several values for one entry are separate records, joined by “and”; a condition that tells them apart may be missing. Equal entries are not always repeated. Inconclusive results are not listed. Activity calls are given as the source filed them. Unless noted, the call rests on the fitted dose curve; in most records, active means well fitted curve in the direction sought with a large enough effect in the repeat runs; inconclusive means weak or mixed curves; inactive means no such curve, though single readings can be large; an effect the other way counts as inactive or inconclusive.

Assay [1] can be described thus: qHTS assay to identify small molecule antagonists of the sonic hedgehog signaling (Shh) pathway (AID 1259369; calls by dose curve; further: nearly all actives have a fitted effect of over 45% in size; further: potency means the concentration at half of the fitted maximal effect). The procedure, abridged:
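NIH/3T3 stable Gli1-Luc clone, 2,000 cells/well, 4hr settle; cpd + conditioned medium 24hr; Luc reagent 30min RT; luminescence.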
(In general: qHTS replaces the single test concentration by a dilution series.)

The target of assay [2] is Estrogen receptor beta (Homo sapiens) (UniProt Q92731). The assay is described as follows: qHTS assay to identify small molecule agonists of the estrogen receptor beta (ER-beta) signaling pathway (AID 1259377; active means well fitted activation curve with a large enough effect in the signal ratio in the repeat runs, not every such curve was filed as active; the % refers to the signal ratio). The procedure, abridged:
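Screening used GripTite ER-beta-UAS-bla cells held in 2% charcoal-stripped FBS medium. After overnight (16 hr) compound incubation at 37C, beta-lactamase activity was detected with a FRET substrate by fluorescence.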

Assay [3] shares this target. The assay is described as follows: qHTS assay to identify small molecule antagonists of the estrogen receptor beta (ER-beta) signaling pathway (AID 1259378; active means well fitted inhibition curve with a large enough effect in the signal ratio in the repeat runs, not every such curve was filed as active; the % refers to the signal ratio; further: potency means the concentration at half of the fitted maximal effect). The procedure, abridged:
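ER-beta-UAS-bla HEK293T cells in 2% charcoal-stripped FBS medium treated with compound plus 1nM final 17-beta-estradiol for 16 hr at 37C. Beta-lactamase reporter read by FRET substrate fluorescence after 2 hours at room temperature.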

Assay [4] in a line: qHTS assay to identify small molecule agonists of the androgen receptor (AR) signaling pathway in the presence of an antagonist - cell viability counter screen (AID 1259379). Further: nearly all actives have a fitted effect of over 25% in size. Further: potency means the concentration at half of the fitted maximal effect. The procedure, abridged: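 MDA-kb2 viability measured by CellTiter-Fluor fluorescence in the same wells as the luciferase signal; nilutamide 3.0uM final; 15-point compound titration; 16 hr at 37C.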
The nature of assay [5]: qHTS assay to identify small molecule agonists of the estrogen receptor beta (ER-beta) signaling pathway - cell viability counter screen (AID 1259380). Further: nearly all actives have a fitted effect of over 30% in size. Further: potency means the concentration at half of the fitted maximal effect. The procedure, abridged: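 Measured: luminescence from CellTiter-Glo after 30 min at room temperature, added to wells already read for the LiveBLAzer FRET reporter (2 hr substrate); ER-beta-UAS-bla HEK293T cells had 16 hr compound treatment at 37C, 5% CO2.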

Assay [6] concerns the target Estrogen receptor (Homo sapiens) (UniProt P03372). As to the kind of experiment: qHTS assay to identify small molecule agonists of the estrogen receptor alpha (ER-alpha) signaling pathway in the presence of an antagonist (AID 1259383; calls by dose curve; further: top concentration of the series differs between compounds; nearly all actives have a fitted effect of over 15% in size). The gist of the method:
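Quantitative HTS confirmation: compounds titrated at 15 concentrations onto estrogen-deprived VM7Luc4E2 cells carrying a four-ERE luciferase construct, with ICI-182,780 present at 10.0nM final. Signal is luminescence after 22hr exposure.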

The nature of assay [7]: qHTS assay to identify small molecule agonists or antagonists of the thyroid stimulating hormone receptor (TSHR) signaling pathway - wild type cell line counter screen (AID 1259384; calls by dose curve). The gist of the method: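 Wild-type Hek293 cells, 800/well, 18 h at 37C, then compound with Ro20-1724 for 30 min RT. cAMP by HTRF (cAMP-d2/anti-cAMP cryptate), 1 h RT, fluorescence read. 15 concentrations, triplicates.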

Assay [8] has as its target Thyrotropin receptor (Homo sapiens) (UniProt P16473). The assay is described as follows: qHTS assay to identify small molecule antagonists of the thyroid stimulating hormone receptor (TSHR) signaling pathway (AID 1259385; calls by dose curve; further: nearly all actives have a fitted effect of over 20% in size). The procedure, abridged:
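TSHR-HEK293 cells (800/well) plated 18 h, then compounds with Ro20-1724 and TSH at 1.5 ng/mL final, 30 min at room temperature. cAMP quantified by HTRF (cAMP-d2/anti-cAMP-cryptate, 1 h); 15 concentrations in triplicate.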

Assay [9] is described as follows: qHTS assay to identify small molecule agonists of the estrogen receptor alpha (ER-alpha) signaling pathway in the presence of an antagonist - cell viability counter screen (AID 1259386).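 Further: cells exposed to compounds for 22 h at 37 °C before the viability read; nearly all actives have a fitted effect of over 30% in size.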 Further: potency means the concentration at half of the fitted maximal effect. The gist of the method:
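The test measures whether compounds kill ER-alpha reporter cells (VM7Luc4E2) under antagonist co-treatment (ICI-182,780, 10.0nM). Fluorescence from CellTiter-Fluor is read after a 22hr exposure.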

The target in assay [10] is Progesterone receptor (Homo sapiens) (UniProt P06401). As to the kind of experiment: qHTS assay to identify small molecule agonists of the progesterone receptor (PR) signaling pathway (AID 1346784; calls by dose curve; further: nearly all actives have a fitted effect of over 30% in size). The gist of the method: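 Seed PR-UAS-bla HEK 293T cells (2% charcoal-stripped FBS), incubate 6 hr at 37C; add compounds in DMSO, 16 hr at 37C; add LiveBLAzer B/G substrate, 2 hr RT; read fluorescence intensity.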
Chain of Progesterone receptor (Homo sapiens) (P06401 whole entry, looked up): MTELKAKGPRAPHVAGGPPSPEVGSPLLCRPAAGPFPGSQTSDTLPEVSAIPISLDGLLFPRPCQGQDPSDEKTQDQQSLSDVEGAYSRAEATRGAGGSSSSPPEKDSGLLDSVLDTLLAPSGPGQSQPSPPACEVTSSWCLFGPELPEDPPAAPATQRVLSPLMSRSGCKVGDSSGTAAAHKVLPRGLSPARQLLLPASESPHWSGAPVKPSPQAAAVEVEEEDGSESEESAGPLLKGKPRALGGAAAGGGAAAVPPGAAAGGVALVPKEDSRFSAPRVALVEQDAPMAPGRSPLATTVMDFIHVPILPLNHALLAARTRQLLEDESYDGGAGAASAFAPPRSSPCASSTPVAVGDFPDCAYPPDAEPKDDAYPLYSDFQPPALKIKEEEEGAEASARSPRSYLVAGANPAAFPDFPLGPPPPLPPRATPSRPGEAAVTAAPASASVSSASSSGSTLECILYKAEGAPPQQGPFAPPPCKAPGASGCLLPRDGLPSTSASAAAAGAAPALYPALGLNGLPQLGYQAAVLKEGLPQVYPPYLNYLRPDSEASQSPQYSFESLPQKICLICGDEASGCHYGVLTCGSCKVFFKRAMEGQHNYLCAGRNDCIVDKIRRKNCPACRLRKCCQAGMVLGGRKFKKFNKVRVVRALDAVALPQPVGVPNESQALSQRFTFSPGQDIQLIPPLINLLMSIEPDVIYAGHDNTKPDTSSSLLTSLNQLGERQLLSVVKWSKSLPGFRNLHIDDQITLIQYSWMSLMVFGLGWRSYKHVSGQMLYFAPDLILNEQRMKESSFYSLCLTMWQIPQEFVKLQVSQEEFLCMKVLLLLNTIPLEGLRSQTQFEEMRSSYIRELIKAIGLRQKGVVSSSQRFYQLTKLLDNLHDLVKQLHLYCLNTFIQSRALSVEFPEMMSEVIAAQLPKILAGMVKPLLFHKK

Assay [11] has the same target. As to the kind of experiment: qHTS assay to identify small molecule antagonists of the progesterone receptor (PR) signaling pathway (AID 1346795; active means well fitted inhibition curve with a large enough effect in the signal ratio in the repeat runs, not every such curve was filed as active; the % refers to the signal ratio; further: potency means the concentration at half of the fitted maximal effect). The gist of the method:
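Screening used a GripTite HEK293T line with PR-responsive UAS-beta-lactamase. Cells were challenged with compound in the presence of 1 nM R5020 final for 16 hr at 37C; B/G FRET substrate, 2 hr room temperature, fluorescence.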

Assay [12] is described as follows: qHTS assay to identify small molecule antagonists of the progesterone receptor (PR) signaling pathway - cell viability counter screen (AID 1346798). Further: nearly all actives have a fitted effect of over 50% in size. Further: potency means the concentration at half of the fitted maximal effect. The procedure, abridged:
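Measures cytotoxicity in parallel with the PR antagonist reporter read: HEK293T PR-UAS-bla cells get compound and R5020 for 16 hr, and remaining viable cells are quantified by CellTiter-Glo luminescence.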

A short description of assay [13]: qHTS assay to identify small molecule agonists of the progesterone receptor (PR) signaling pathway - cell viability counter screen (AID 1346799; calls by dose curve; further: nearly all actives have a fitted effect of over 45% in size; further: potency means the concentration at half of the fitted maximal effect). The procedure, abridged:
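Using the same plates as the PR reporter screen, HEK293T PR-UAS-bla cells received compounds for 16 hr at 37C and were then lysed with CellTiter-Glo; luminescence was read 30 min later at room temperature.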

Assay [14] can be described thus: qHTS assay to identify small molecule antagonists of the TGF-beta/Smad signaling pathway - cell viability counter screen (AID 1346824). Further: nearly all actives have a fitted effect of over 50% in size. Further: potency means the concentration at half of the fitted maximal effect. The procedure, abridged:
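SBE-bla HEK 293T cells, incubated overnight, then compound plus 0.25 ng/mL TGF-beta1 (stock added) for 5 hr at 37 C. Viability was read in the same wells by CellTiter-Glo luminescence after 30 min at room temperature.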

Assay [15] is described as follows: qHTS assay to identify small molecule agonists of the TGF-beta/Smad signaling pathway - cell viability counter screen (AID 1346829). Further: nearly all actives have a fitted effect of over 45% in size. Further: potency means the concentration at half of the fitted maximal effect. The procedure, abridged:
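Luminescence from CellTiter-Glo, read after a 30 min room-temperature incubation, gives cell viability of SBE-bla HEK 293T cells treated 5 hr with compounds at 37 C.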

A short description of assay [16]: qHTS assay to identify small molecule agonists of the TGF-beta/Smad signaling pathway (AID 1346859; active means well fitted activation curve with a large enough effect in the signal ratio in the repeat runs, not every such curve was filed as active; the % refers to the signal ratio; further: series mostly up to about 77 µM). The procedure, abridged:
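Beta-lactamase reporter activity downstream of Smad binding elements was measured in stably transfected HEK 293T cells; compounds were incubated for 5 hr, substrate for 2 hr at room temperature.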

The target in assay [17] is Thyrotropin-releasing hormone receptor (Homo sapiens) (UniProt P34981). The assay is described as follows: qHTS assay to identify small molecule antagonists of the thyrotropin-releasing hormone receptor (TRHR) signaling pathway (AID 1346877; active means well fitted inhibition curve with a large enough effect in the repeat runs, not every such curve was filed as active; further: series mostly up to about 51 µM). The gist of the method: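 Overnight-plated (18 h, 37 °C) HEK293 cells expressing TRHR were dye-loaded 2 h, treated with compound, then stimulated with TRH at 1 nM final. Fluorescence intensity was captured every second for 3 min.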
Chain of Thyrotropin-releasing hormone receptor (Homo sapiens) (P34981 whole entry, looked up): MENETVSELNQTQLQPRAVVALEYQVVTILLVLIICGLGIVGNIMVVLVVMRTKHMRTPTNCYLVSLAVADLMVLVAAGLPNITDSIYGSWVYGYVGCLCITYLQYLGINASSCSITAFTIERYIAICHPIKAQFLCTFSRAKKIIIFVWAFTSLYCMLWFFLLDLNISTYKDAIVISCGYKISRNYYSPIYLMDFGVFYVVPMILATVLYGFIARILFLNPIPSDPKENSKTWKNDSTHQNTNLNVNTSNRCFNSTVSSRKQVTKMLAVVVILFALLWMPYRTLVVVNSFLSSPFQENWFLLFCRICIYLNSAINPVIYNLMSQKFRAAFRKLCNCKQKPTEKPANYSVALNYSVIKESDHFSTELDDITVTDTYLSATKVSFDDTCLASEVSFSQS

Assay [18] in a line: qHTS assay to identify small molecule antagonists of the estrogen receptor beta (ER-beta) signaling pathway - cell viability counter screen (AID 1259382). Further: nearly all actives have a fitted effect of over 55% in size. Further: potency means the concentration at half of the fitted maximal effect. The gist of the method:
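Readout: luminescence, CellTiter-Glo, same wells as bla assay. System: ER-beta-UAS-bla GripTite HEK293T, 2% charcoal-stripped FBS. Exposure: compounds plus 1nM 17-beta-estradiol, 16 hr, 37C.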

Assay [19] deals with Androgen receptor (Homo sapiens) (UniProt P10275). As to the kind of experiment: qHTS assay to identify small molecule agonists of the androgen receptor (AR) signaling pathway in the presence of an antagonist (AID 1259381; calls by dose curve; further: nearly all actives have a fitted effect of over 15% in size). The procedure, abridged: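 Luminescent ONE-Glo read, 30min at room temperature, follows 16hr compound exposure (15 concentrations) of MDA-kb2 cells at 37C, 0% CO2, with nilutamide added at 3.0uM final.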
Chain of Androgen receptor (Homo sapiens) (P10275 whole entry, looked up): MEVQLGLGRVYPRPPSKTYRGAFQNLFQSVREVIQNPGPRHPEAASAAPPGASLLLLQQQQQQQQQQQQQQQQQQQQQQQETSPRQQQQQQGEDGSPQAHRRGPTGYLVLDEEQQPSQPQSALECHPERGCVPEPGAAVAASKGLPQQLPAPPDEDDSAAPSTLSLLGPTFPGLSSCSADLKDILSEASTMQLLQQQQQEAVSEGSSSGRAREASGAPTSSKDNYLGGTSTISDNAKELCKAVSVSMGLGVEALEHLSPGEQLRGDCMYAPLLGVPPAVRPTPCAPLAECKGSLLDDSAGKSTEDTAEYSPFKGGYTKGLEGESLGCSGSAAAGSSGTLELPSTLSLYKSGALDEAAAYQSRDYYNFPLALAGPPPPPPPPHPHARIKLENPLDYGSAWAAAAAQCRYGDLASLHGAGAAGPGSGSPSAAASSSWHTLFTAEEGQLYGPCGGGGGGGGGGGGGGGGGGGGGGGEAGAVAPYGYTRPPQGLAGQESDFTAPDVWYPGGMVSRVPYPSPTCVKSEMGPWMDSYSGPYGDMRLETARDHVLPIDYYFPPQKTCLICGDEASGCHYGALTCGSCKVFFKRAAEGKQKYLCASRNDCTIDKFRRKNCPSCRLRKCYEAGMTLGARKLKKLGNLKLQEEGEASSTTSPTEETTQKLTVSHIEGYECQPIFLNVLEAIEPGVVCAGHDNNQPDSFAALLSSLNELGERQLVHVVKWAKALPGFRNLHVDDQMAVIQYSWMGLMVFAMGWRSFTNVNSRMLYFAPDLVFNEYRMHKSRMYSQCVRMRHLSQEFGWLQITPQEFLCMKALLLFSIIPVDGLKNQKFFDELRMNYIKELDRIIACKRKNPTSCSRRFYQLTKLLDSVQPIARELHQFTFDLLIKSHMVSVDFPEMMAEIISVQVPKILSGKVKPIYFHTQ

Assay [20] addresses Thyrotropin-releasing hormone receptor (Homo sapiens) (UniProt P34981). The assay is described as follows: qHTS assay to identify small molecule agonists of the thyrotropin-releasing hormone receptor (TRHR) signaling pathway (AID 1346891; calls by dose curve;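 further: HEK293 cells expressing TRHR with calcium dye readout; series mostly up to about 58 µM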). The procedure, abridged:
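Overnight-plated (18 h, 37 °C, 5% CO2) TRHR-Hek293 cells; 2 h calcium dye at 37 °C; compound in DMSO; 3-min kinetic fluorescence read.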

Chain of Thyrotropin receptor (Homo sapiens) (P16473 whole entry, looked up): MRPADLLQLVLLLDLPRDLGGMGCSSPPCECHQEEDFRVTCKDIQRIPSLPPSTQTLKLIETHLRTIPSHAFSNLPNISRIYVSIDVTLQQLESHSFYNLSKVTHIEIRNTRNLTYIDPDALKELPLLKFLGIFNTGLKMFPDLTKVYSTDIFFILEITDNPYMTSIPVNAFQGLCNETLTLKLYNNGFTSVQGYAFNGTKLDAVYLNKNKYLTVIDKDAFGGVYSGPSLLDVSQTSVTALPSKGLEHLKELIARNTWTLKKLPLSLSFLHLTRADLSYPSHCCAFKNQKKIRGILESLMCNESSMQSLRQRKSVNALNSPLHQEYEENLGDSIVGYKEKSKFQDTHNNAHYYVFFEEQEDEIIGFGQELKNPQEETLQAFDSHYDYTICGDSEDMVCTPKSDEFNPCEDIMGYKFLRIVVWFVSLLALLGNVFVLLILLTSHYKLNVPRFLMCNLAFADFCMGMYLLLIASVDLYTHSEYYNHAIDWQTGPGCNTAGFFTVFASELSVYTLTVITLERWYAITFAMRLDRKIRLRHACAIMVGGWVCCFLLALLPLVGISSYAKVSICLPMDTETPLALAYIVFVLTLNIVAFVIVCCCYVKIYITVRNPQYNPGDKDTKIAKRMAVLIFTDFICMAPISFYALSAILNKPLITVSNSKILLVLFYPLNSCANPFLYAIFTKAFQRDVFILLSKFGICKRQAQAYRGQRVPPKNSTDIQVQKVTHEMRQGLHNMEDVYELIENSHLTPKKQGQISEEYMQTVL
Chain of Estrogen receptor (Homo sapiens) (P03372 whole entry, looked up): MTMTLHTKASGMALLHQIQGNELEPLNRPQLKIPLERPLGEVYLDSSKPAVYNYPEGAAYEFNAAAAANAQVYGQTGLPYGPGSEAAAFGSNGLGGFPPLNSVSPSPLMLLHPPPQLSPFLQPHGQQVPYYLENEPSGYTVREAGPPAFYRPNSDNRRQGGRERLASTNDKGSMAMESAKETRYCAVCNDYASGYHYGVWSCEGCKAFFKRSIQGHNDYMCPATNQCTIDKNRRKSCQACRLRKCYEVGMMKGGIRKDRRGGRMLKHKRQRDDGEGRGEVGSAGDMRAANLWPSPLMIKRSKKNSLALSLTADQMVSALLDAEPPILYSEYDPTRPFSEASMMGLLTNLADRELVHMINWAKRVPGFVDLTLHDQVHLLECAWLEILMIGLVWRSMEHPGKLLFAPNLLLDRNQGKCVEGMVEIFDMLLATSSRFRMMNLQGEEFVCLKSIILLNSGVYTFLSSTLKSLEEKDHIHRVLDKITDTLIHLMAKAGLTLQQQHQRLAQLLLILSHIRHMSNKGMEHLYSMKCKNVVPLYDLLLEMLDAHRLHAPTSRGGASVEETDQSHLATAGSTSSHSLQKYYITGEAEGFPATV
Chain of Estrogen receptor beta (Homo sapiens) (Q92731 whole entry, looked up): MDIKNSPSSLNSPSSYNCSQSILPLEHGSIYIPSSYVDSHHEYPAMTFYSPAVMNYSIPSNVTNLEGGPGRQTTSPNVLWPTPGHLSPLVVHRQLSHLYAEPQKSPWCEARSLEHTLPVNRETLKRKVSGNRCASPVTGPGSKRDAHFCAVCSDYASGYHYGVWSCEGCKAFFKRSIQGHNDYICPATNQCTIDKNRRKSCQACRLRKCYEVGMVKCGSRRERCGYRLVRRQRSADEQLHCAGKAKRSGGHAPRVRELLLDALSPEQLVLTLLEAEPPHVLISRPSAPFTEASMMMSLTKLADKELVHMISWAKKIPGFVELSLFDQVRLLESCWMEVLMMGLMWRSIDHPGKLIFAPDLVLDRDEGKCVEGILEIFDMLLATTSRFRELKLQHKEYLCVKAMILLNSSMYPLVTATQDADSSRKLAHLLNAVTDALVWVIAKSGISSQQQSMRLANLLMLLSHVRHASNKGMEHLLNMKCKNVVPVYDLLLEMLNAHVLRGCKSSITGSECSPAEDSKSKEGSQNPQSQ

As to `CCCCCCCCCc1ccc(O)cc1`, the Potency was 30.9 µM (active) and 43.3 µM (active) in assay [1]; 19.5 µM (active) in assay [3]; 13.8 µM (active) and 43.3 µM (active) in assay [5]; 27.6 µM (active) and 61.1 µM (active) in assay [11]. Further, the Potency result in [2], in assay [4], in assay [6], in [7], in [8] and in assay [9] was “inactive” in each case. Besides, the Potency result in assay [10], in assay [12], in assay [13], in [14], in assay [15] and in [16] was “inactive” in each case. Also, the Potency result in assay [17] is “inactive”.

For the molecule `CCC[CH2][Sn]([Cl])([Cl])[CH2]CCC`, the Potency in [1] is 196 nM (active) and 243 nM (active); in assay [4] it was 552 nM (active) and 1.09 µM (active); in assay [5], 981 nM (active) and 1.54 µM (active); in assay [18], 1.39 µM (active) and 1.54 µM (active); in [9], 1.96 µM (active) and 2.17 µM (active); in assay [11], 196 nM (active). Further, the Potency was 1.1 µM (active) and 1.37 µM (active) in assay [12]; 1.1 µM (active) and 1.37 µM (active) in assay [13]; 8.82 µM (active) and 13.8 µM (active) in assay [14]; 7.01 µM (active) and 15.5 µM (active) in [15]. The Potency result in assay [2], in assay [6] and in assay [17] was “inactive” throughout.

In the case of `CC(C)(O)C#N`, the Potency entry in assay [1], in assay [3], in assay [4], in assay [5], in assay [18] and in [7] was “inactive” throughout. In addition, the Potency entry in assay [8], in [9], in assay [10], in [11], in [12] and in [13] was “inactive” each time. In addition, the Potency result in [14], in assay [15] and in assay [17] was “inactive” in each case.

Turning to `CC(C)(O)C(=O)Nc1ccc([N+](=O)[O-])c(C(F)(F)F)c1`, in [1], the Potency is 24.8 µM (active) and 22.4 µM (active). Besides, the Potency entry in [2], in [3], in assay [5], in assay [18], in [6] and in assay [7] was “inactive” in each case. The Potency entry in assay [8], in assay [9], in assay [10], in assay [12], in assay [14] and in assay [15] was “inactive” each time.

For `O=C1Nc2ccc(Cl)cc2C(c2ccccc2)=NC1O` (configuration not stated), the Potency entry in assay [2], in assay [3], in [4], in assay [5], in assay [18] and in [7] was “inactive” throughout. Besides, the Potency result in assay [8], in [9], in [10], in assay [11], in assay [12] and in assay [13] was “inactive” each time. The Potency result in assay [15] was “inactive”.

`CCC1(c2ccc(N)cc2)CCC(=O)NC1=O` (configuration not stated): the Potency entry in assay [1], in assay [4], in assay [5], in assay [18], in [6] and in [9] was “inactive” throughout. The Potency result in [10], in assay [11], in [12], in assay [13], in [14] and in assay [15] was “inactive” in each case. The Potency result in [16] and in assay [17] was “inactive” throughout. The outcome in [19] and in [20] was inactive.

Turning to `N#CCCCCC#N`, the Potency entry in assay [1], in [4], in [5], in assay [18], in assay [7] and in assay [8] was “inactive” each time. The Potency entry in assay [9], in assay [10], in assay [11], in [12], in [13] and in [14] was “inactive” each time. Also, the Potency entry in assay [15] and in [17] was “inactive” each time.

In the case of `O=[N+]([O-])c1ccc(Cl)c([N+](=O)[O-])c1`, the Potency in assay [1] was 1.1 µM (active) and 6.86 µM (active); in assay [4], 22 µM (active) and 21.7 µM (active); in assay [5], 27.7 µM (active) and 27.3 µM (active); in assay [18] it was 27.7 µM (active) and 27.3 µM (active); in [9] it was 31.1 µM (active) and 27.3 µM (active); in assay [11], 24300 nM (active). The Potency in assay [12] is 31.1 µM (active) and 27.3 µM (active); in assay [13] it was 27.7 µM (active) and 27.3 µM (active); in assay [14], 55.8 µM (active) and 34.7 µM (active); in [15], 24.5 µM (active). The outcome in [19] and in assay [20] was inactive. The Potency entry in assay [6], in assay [7], in [8] and in assay [17] was “inactive” each time.

The record behind these values is PubChem BioAssay (Tox21).
